Experimental data from PubChem BioAssay (NCI).
About 79,000 compounds went through this panel and 15% of them were active in at least one assay; those are over-represented in the sample as a whole. The source made the active and inactive calls. Cut-off read from the data, not from the text of the source: active = growth inhibition above about 70%; inactive = the rest.

Assays:
[1] = NCI Yeast Anticancer Drug Screen. Data for the rad14 strain (AID 159);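 note: 0% = growth of vehicle-treated control cultures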; conditions: S. cerevisiae rad14 strain growth inhibition, hits give high values
Method in brief: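 DNA repair-defective yeast, compound-exposed; % growth inhibition derived by comparison with vehicle-treated controls.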

[2] = NCI Yeast Anticancer Drug Screen. Data for the sgs1 mgt1 strain (AID 161);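 note: 0% = growth of cultures given vehicle only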; conditions: S. cerevisiae sgs1 mgt1 strain, hits give high values
Method in brief: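 This yeast growth screen uses a strain with defined DNA-repair lesions; compound-treated growth is compared with vehicle-treated growth.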

[3] = NCI Yeast Anticancer Drug Screen. Data for the CLN2oe strain (AID 163);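 note: 0% = growth of vehicle-only control cultures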; conditions: S. cerevisiae CLN2oe strain, hits give high values
Method in brief: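 Whole-cell yeast growth assay. A strain engineered for altered cell-cycle control received compound, and inhibition relative to vehicle-treated cultures was recorded.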

[4] = NCI Yeast Anticancer Drug Screen. Data for the cln2 rad14 strain (AID 165);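 note: 0% = growth equal to vehicle treated cultures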; conditions: S. cerevisiae cln2 rad14 strain, hits give high values
Method in brief: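 Yeast strain cln2 rad14, bearing defects in cell cycle control and DNA repair, serves as the test system; values reflect growth inhibition compared with vehicle.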

[5] = NCI Yeast Anticancer Drug Screen. Data for the bub3 strain (AID 167); conditions: S. cerevisiae bub3 mutant strain, hits give high values
Method in brief: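 In this screen, a yeast mutant lacking normal mitotic checkpoint function is challenged with compound. Relative growth versus vehicle gives the inhibition value.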

[6] = NCI Yeast Anticancer Drug Screen. Data for the wt2 strain (AID 169);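 note: 0% = growth of vehicle-treated yeast cultures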; conditions: S. cerevisiae wt2 strain growth inhibition, hits give high values
Method in brief: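 Treated yeast vs. vehicle-treated yeast: growth inhibition determined.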

[7] = NCI Yeast Anticancer Drug Screen. Data for the mlh1 strain (AID 171);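 note: 0% = growth of vehicle-treated control cultures of the same strain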; conditions: S. cerevisiae mlh1 strain growth inhibition, hits give high values
Method in brief: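 A yeast strain with a defined genetic lesion serves as the test organism. Cultures receive compound or vehicle, and growth is measured.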

[8] = NCI Yeast Anticancer Drug Screen. Data for the sgs1 strain (AID 173);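 note: 0% = growth of vehicle-only control cultures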; conditions: S. cerevisiae sgs1 mutant, hits give high values
Method in brief: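 A genetically defined yeast mutant is incubated with the test compound, and its growth is compared to that of the same strain given vehicle.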

[9] = NCI Yeast Anticancer Drug Screen. Data for the mlh1 rad18 strain (AID 175); conditions: S. cerevisiae mlh1 rad18 strain growth inhibition, hits give high values
Method in brief: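 Steps: expose repair-defective yeast to compound; measure growth; express inhibition against vehicle-treated controls.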

[10] = NCI Yeast Anticancer Drug Screen. Data for the rad18 strain (AID 177); conditions: S. cerevisiae rad18 mutant growth inhibition, hits give high values
Method in brief: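 Measured value is growth inhibition of a yeast strain bearing a DNA repair alteration, referenced to vehicle-treated cells.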

[11] = NCI Yeast Anticancer Drug Screen. Data for the rad52 strain (AID 147);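 note: 0% = growth of vehicle-treated control cultures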; conditions: S. cerevisiae rad52 mutant growth inhibition, hits give high values
Method in brief: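 Here a repair-compromised yeast strain receives each compound; its growth is then quantified and normalised to vehicle-only controls.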

[12] = NCI Yeast Anticancer Drug Screen. Data for the wt1 strain (AID 149);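 note: 0% = growth of vehicle-treated wt1 cultures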; conditions: S. cerevisiae wt1 strain (SPY 50644) growth inhibition, hits give high values
Method in brief: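 wt1 strain grown with compound or vehicle; inhibition taken from the growth difference.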

[13] = NCI Yeast Anticancer Drug Screen. Data for the mgt1 strain (AID 153); conditions: S. cerevisiae mgt1 mutant growth inhibition, hits give high values
Method in brief: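 Measured: inhibition of mgt1 yeast growth by compound, normalized to vehicle-treated cultures.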

[14] = NCI Yeast Anticancer Drug Screen. Data for the rad50 strain (AID 155);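 note: 0% = growth of vehicle-only cultures of the same strain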; conditions: S. cerevisiae rad50 strain growth inhibition, hits give high values
Method in brief: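 DNA repair mutant yeast, compound exposure, growth read-out; inhibition is taken relative to vehicle.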

[15] = NCI Yeast Anticancer Drug Screen. Data for the mec2-1 strain (AID 157); conditions: S. cerevisiae mec2-1 strain, hits give high values
Method in brief: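 Using mec2-1 yeast: add compound, measure growth, express inhibition versus vehicle-treated cultures.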

[16] = NCI Yeast Anticancer Drug Screen. Data for the rad50EPP+ strain (AID 151);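 note: 0% = growth of vehicle-treated control cultures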; conditions: S. cerevisiae rad50 mutant strain, hits give high values
Method in brief: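 Read-out is yeast growth inhibition relative to vehicle; cells used were the rad50EPP+ strain.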

[17] = at 5.0 µM (retest, dose inferred, filed as 0.5)
[18] = at 50.0 µM (retest, dose inferred, filed as 5.0)

Measured: growth inhibition

CCOC(=O)c1csc(Br)n1
inactive: [1]; at 100.0 µM -8% | [2]; [17] -18% | [2]; [18] -6% | [3]; at 1.2 µM -2% | [3]; at 3.7 µM -5% | [3]; at 11.0 µM 0% | [3]; at 33.0 µM 0% | [3]; at 100.0 µM -4% | [4]; [17] -8% | [4]; [18] 39% | [5]; at 1.2 µM -5% | [5]; at 3.7 µM -4% | [5]; [17] -11% | [5]; at 11.0 µM -6% | [5]; at 33.0 µM -6% | [5]; [18] -7% | [5]; at 100.0 µM -14% | [6]; at 1.2 µM -2% | [6]; at 3.7 µM -2% | [6]; at 11.0 µM -2% | [6]; at 33.0 µM -4% | [6]; at 100.0 µM -4% | [7]; at 1.2 µM 3% | [7]; at 3.7 µM -7% | [7]; at 11.0 µM 0% | [7]; at 33.0 µM 3% | [7]; at 100.0 µM 0% | [8]; at 1.2 µM -2% | [8]; at 3.7 µM -2% | [8]; at 11.0 µM -1% | [8]; at 33.0 µM -3% | [8]; at 100.0 µM -6% | [9]; [17] -16% | [9]; [18] -18% | [10]; at 1.2 µM -1% | [10]; at 3.7 µM -3% | [10]; at 11.0 µM 1% | [10]; at 33.0 µM -4% | [10]; at 100.0 µM -14%
active: [2]; at 50.0 µM 97.8% | [4]; at 50.0 µM 83.5% | [5]; at 50.0 µM 99% | [9]; at 50.0 µM 78.3%

CCOC(=O)C1=C(C)NC(C)=C(C(=O)OCC)C1c1ccccc1Cl
active: [11]; at 100.0 µM 93% | [12]; at 100.0 µM 95% | [13]; at 100.0 µM 96% | [14]; [18] 100% | [14]; at 50.0 µM 90% | [14]; at 100.0 µM 91% | [15]; [18] 99% | [15]; at 50.0 µM 91.7% | [15]; at 100.0 µM 95% | [1]; at 100.0 µM 93% | [2]; [18] 91% | [3]; at 100.0 µM 94% | [4]; [18] 90% | [5]; [18] 84% | [5]; at 100.0 µM 95% | [6]; at 100.0 µM 96% | [7]; at 100.0 µM 93% | [8]; at 100.0 µM 96% | [9]; [18] 99% | [9]; at 50.0 µM 90.4% | [10]; at 100.0 µM 93%
inactive: [11]; at 1.2 µM -25% | [11]; at 3.7 µM -10% | [11]; at 11.0 µM 4% | [11]; at 33.0 µM 42% | [12]; at 1.2 µM -8% | [12]; at 3.7 µM 3% | [12]; at 11.0 µM -6% | [12]; at 33.0 µM 40% | [13]; at 1.2 µM 14% | [13]; at 3.7 µM 14% | [13]; at 11.0 µM 19% | [13]; at 33.0 µM 54% | [14]; at 1.2 µM 9% | [14]; at 3.7 µM 23% | [14]; [17] 54% | [14]; at 11.0 µM 29% | [14]; at 33.0 µM 48% | [15]; at 1.2 µM 8% | [15]; at 3.7 µM -2% | [15]; [17] 52% | [15]; at 11.0 µM -2% | [15]; at 33.0 µM 51% | [1]; at 1.2 µM -4% | [1]; at 3.7 µM -10% | [1]; at 11.0 µM 10% | [1]; at 33.0 µM 53% | [2]; [17] -15% | [3]; at 1.2 µM -13% | [3]; at 3.7 µM -22% | [3]; at 11.0 µM 38% | [3]; at 33.0 µM 56% | [4]; [17] 43% | [5]; at 1.2 µM 35% | [5]; at 3.7 µM 34% | [5]; [17] 26% | [5]; at 11.0 µM 4% | [5]; at 33.0 µM 62% | [6]; at 1.2 µM 14% | [6]; at 3.7 µM 11% | [6]; at 11.0 µM 20% | [6]; at 33.0 µM 49% | [7]; at 1.2 µM -38% | [7]; at 3.7 µM -31% | [7]; at 11.0 µM -25% | [7]; at 33.0 µM 41% | [8]; at 1.2 µM 26% | [8]; at 3.7 µM 28% | [8]; at 11.0 µM 38% | [8]; at 33.0 µM 67% | [9]; [17] 36% | [10]; at 1.2 µM 2% | [10]; at 3.7 µM 18% | [10]; at 11.0 µM 20% | [10]; at 33.0 µM 50%

Cc1cccc(/C=N/NC(=S)N(C)CCc2ccccn2)n1
inactive: [16]; at 1.2 µM -23% | [16]; at 3.7 µM -11% | [16]; at 11.0 µM 54% | [2]; [17] 44% | [4]; [17] 9% | [5]; at 1.2 µM 56% | [5]; [17] 56% | [9]; [17] 61%
active: [11]; at 1.2 µM 96% | [11]; at 3.7 µM 98% | [11]; at 11.0 µM 98% | [11]; at 33.0 µM 99% | [11]; at 100.0 µM 99% | [12]; at 1.2 µM 90% | [12]; at 3.7 µM 94% | [12]; at 11.0 µM 98% | [12]; at 33.0 µM 99% | [12]; at 100.0 µM 99% | [16]; at 33.0 µM 84% | [16]; at 100.0 µM 90% | [15]; at 1.2 µM 94% | [15]; at 3.7 µM 97% | [15]; [17] 81% | [15]; at 11.0 µM 98% | [15]; at 33.0 µM 99% | [15]; [18] 97% | [15]; at 50.0 µM 86.7% | [15]; at 100.0 µM 99% | [1]; at 1.2 µM 95% | [1]; at 3.7 µM 97% | [1]; at 11.0 µM 99% | [1]; at 33.0 µM 99% | [1]; at 100.0 µM 99% | [2]; [18] 97% | [2]; at 50.0 µM 91.3% | [3]; at 1.2 µM 81% | [3]; at 3.7 µM 92% | [3]; at 11.0 µM 97% | [3]; at 33.0 µM 98% | [3]; at 100.0 µM 98% | [4]; [18] 97% | [4]; at 50.0 µM 90.7% | [5]; at 3.7 µM 91% | [5]; at 11.0 µM 97% | [5]; at 33.0 µM 98% | [5]; [18] 99% | [5]; at 50.0 µM 91% | [5]; at 100.0 µM 98% | [6]; at 1.2 µM 89% | [6]; at 3.7 µM 93% | [6]; at 11.0 µM 97% | [6]; at 33.0 µM 98% | [6]; at 100.0 µM 99% | [7]; at 1.2 µM 91% | [7]; at 3.7 µM 95% | [7]; at 11.0 µM 98% | [7]; at 33.0 µM 98% | [7]; at 100.0 µM 99% | [8]; at 1.2 µM 97% | [8]; at 3.7 µM 98% | [8]; at 11.0 µM 99% | [8]; at 33.0 µM 99% | [8]; at 100.0 µM 98% | [9]; [18] 99% | [9]; at 50.0 µM 92.1%
